Measurements taken from PubChem BioAssay (NCATS).
Unmarked numbers belong to inactive results. Results filed as inconclusive are left out. A call without a number means that no potency is given here. Active and inactive are the calls of the source. Unless noted, calls come from the whole dose curve; as a rule, active = well fitted curve in the direction sought with a large enough effect; inconclusive = small, poorly fitted or top-dose-only effect, or another doubt; inactive = no such curve, though single readings can be large; an effect the other way counts as inactive or inconclusive.

How the values were obtained:
[1] = AP1 Signaling Pathway (AID 357; active = well fitted curve in either direction with a large enough effect, not every such curve was filed as active;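 note: ME-180 reporter cells stimulated with EGF at its EC50 level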); settings: ME-180 AP-1-bla reporter, EGF-induced, beta-lactamase ratio, 5 h; at 17.2 µM (top of the series) unless noted
In short: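 A ratiometric CCF4 readout (405 nm excitation; 460 and 530 nm emission) quantified AP-1-driven beta-lactamase in ME-180 cells after 5 h with compound and EC50 EGF; AC50 values were derived for activators and inhibitors.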

[2] = NFAT Signaling Pathway (AID 444; active = well fitted curve in either direction with a large enough effect, not every such curve was filed as active;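 note: carbachol stimulus at about its EC50 of 1 µM final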); settings: Jurkat NFAT-bla M1, carbachol, beta-lactamase ratio, 5 h; at 17.2 µM (top of the series) unless noted
In short: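 Jurkat cells carrying an NFAT-driven β-lactamase reporter and co-transfected muscarinic M1 receptor were treated with compound plus carbachol (1 uM final, an EC50 level) for 5 h at 37 °C. CCF4 loading followed for 1 h at RT; 460/530 nm ratio gave %activity.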

[3] = Stat Signaling Pathway (AID 446; active = well fitted curve in either direction with a large enough effect, not every such curve was filed as active;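 note: ME-180 cervical cancer cells given 40 pM IL-6 alongside compound; SIE-controlled beta-lactamase reporter measured as 460/530 nm FRET emission ratio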); settings: ME-180 SIE beta-lactamase reporter, IL-6 stimulated, 5 h; at 17.2 µM (top of the series) unless noted
In short: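 Compound effects on IL-6-induced STAT reporter activity were measured in ME-180 cells. After overnight culture, cells were co-treated with 40 pM IL-6 for 5 hrs before beta-lactamase substrate loading at room temperature.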

[4] = target: Glucocorticoid receptor (Homo sapiens) (UniProt P04150); assay: GR-GFP Redistribution (AID 450;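 active = compounds whose dose series gives a full or clear partial fitted curve of increased nuclear translocation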; note: potency is the fitted concentration of half-maximal effect)
Sequence of Glucocorticoid receptor (Homo sapiens) (P04150 whole entry, looked up, the tested form may be a part): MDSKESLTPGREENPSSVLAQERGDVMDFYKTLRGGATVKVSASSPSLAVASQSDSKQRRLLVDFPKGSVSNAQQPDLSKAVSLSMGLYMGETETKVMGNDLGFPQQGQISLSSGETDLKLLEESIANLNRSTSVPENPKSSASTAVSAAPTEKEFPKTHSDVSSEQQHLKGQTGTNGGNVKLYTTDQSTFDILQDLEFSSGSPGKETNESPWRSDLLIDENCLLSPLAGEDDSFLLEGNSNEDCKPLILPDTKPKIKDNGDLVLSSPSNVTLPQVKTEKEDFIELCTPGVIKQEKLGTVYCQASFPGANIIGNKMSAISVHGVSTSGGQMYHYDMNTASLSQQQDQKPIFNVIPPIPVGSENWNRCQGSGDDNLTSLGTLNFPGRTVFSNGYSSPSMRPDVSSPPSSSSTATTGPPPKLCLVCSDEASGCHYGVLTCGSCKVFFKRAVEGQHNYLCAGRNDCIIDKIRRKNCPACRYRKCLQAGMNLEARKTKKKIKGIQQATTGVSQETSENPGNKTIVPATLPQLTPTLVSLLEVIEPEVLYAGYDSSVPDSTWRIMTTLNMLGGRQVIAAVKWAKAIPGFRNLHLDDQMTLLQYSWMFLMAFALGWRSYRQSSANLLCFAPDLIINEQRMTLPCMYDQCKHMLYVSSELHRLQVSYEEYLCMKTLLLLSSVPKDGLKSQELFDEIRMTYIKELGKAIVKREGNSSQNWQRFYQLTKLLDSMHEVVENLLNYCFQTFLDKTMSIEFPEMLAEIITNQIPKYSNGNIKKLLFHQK

[5] = target: Glucocorticoid receptor (Homo sapiens) (UniProt P04150); assay: GR-EFC Redistribution (AID 451; calls by dose curve; note: potency is the fitted concentration of half-maximal effect); settings: CHO-K1 GR-EFC translocation, beta-gal luminescence, 2 h
In short: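 CHO-K1 cells stably expressing nuclear-localized β-gal enzyme acceptor and GR fused C-terminally to the enzyme donor fragment; ligand-driven nuclear translocation restores β-gal by complementation. Compounds titrated up to 46 uM final, 2 h at 37 °C; luminescence read.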

[6] = target: Mitogen-activated protein kinase 10 (Mus musculus) (UniProt Q61831); assay: JNK3 AlphaScreen Assay (AID 530; active = well fitted curve in either direction with a large enough effect, not every such curve was filed as active;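 note: kinase came from lysate of stimulated human HepG2 cells; signal reports phosphorylation of biotinylated GST-cJun 1-79 at Ser73 with 10 µM ATP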)
In short: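 Phosphorylation of biotinylated GST-cJun(1-79) at Ser73 is measured by AlphaScreen proximity luminescence. Enzyme is JNK3 in HepG2 lysates activated with interleukin-1beta and tumor necrosis factor alpha; ATP is 10 uM final.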

[7] = target: 3',5'-cyclic-AMP phosphodiesterase 4B (Homo sapiens) (UniProt Q07343); assay: qHTS Assay for Inhibitors of PDE-IV (AID 607; active = well fitted activation curve with a large enough effect in the main read-out, with a control signal flat, not every such curve was filed as active)
Sequence of 3',5'-cyclic-AMP phosphodiesterase 4B (Homo sapiens) (Q07343 whole entry, looked up): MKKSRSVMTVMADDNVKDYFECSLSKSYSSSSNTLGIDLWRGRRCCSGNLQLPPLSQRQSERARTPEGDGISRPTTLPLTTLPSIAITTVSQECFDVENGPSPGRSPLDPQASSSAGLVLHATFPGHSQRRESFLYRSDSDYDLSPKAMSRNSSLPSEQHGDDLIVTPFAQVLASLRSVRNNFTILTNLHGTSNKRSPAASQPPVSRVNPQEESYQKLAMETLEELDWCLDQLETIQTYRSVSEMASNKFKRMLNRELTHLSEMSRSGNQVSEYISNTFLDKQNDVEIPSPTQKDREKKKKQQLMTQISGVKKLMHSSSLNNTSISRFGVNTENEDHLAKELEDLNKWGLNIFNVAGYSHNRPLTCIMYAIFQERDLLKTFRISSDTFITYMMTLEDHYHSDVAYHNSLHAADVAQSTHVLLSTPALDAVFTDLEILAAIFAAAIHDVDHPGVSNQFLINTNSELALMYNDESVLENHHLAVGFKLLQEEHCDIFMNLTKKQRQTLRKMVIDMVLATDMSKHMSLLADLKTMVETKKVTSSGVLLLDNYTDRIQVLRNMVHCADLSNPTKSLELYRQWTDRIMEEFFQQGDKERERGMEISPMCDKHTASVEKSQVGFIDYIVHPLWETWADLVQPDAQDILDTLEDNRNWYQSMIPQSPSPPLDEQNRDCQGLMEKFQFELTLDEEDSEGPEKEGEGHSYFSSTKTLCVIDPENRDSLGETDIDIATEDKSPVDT
In short: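 ACTOne HEK293 cells carry a modified cAMP-gated CNG channel and express endogenous PDE4; plated 1000 cells/well, compounds up to 22.9 uM final. Membrane-potential dye fluorescence (ex 535/em 590) was read; parental cells received 10 uM forskolin + 100 uM RO 20-1724.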

[8] = target: Cytochrome P450 3A4 (Homo sapiens) (UniProt P08684); assay: qHTS Assay for Activators of Cytochrome P450 3A4 (AID 885); note: nearly all actives have a fitted effect of over 65% in size
Sequence of Cytochrome P450 3A4 (Homo sapiens) (P08684 whole entry, looked up): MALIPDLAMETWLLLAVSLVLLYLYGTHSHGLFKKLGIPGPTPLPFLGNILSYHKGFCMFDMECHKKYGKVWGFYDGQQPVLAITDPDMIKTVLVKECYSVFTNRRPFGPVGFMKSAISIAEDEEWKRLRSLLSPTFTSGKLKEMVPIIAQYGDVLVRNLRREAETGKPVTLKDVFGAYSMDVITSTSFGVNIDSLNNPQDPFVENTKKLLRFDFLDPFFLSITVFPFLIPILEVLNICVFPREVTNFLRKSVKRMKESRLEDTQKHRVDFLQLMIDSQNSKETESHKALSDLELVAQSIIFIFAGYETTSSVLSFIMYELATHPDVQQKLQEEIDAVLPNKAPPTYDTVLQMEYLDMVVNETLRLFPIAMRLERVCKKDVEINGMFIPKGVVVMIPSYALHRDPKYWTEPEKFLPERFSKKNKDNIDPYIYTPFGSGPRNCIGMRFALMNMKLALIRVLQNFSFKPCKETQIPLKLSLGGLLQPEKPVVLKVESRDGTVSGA
In short: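 CYP3A4 activity: Luciferin-PPXE O-dealkylation, 25uM substrate, 200mM KPO4, RT throughout. Read-out is luciferase luminescence; higher values reflect activation.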

[9] = target: Guanine nucleotide-binding protein G(i) subunit alpha-1 (Homo sapiens) (UniProt P63096); assay: qHTS Assay for Inhibitors of RGS12 GoLoco Motif Activity (Green Fluorophore) (AID 879);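 note: negative values mean loss of peptide binding seen as reduced polarization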
Sequence of Guanine nucleotide-binding protein G(i) subunit alpha-1 (Homo sapiens) (P63096 whole entry, looked up): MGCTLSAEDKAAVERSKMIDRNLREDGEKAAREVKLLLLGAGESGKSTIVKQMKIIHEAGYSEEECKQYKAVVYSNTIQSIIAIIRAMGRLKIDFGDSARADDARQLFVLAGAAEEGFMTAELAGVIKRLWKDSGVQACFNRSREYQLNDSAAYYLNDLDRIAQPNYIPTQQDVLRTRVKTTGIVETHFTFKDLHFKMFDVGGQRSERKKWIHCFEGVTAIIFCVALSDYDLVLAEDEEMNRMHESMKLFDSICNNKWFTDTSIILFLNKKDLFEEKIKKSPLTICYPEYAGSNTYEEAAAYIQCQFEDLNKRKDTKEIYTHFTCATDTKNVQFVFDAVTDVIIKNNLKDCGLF
In short: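 A drop in FITC polarization marked displacement of the FITC-tagged RGS12 GoLoco peptide (10 nM) from Gαi1 (50 nM). Compounds were incubated 10 min at room temperature in Tris pH 7.5 buffer containing 150 mM NaCl, 0.1 mM GDP and 0.05% NP40; unlabeled peptide titration served as control.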

[10] = qHTS Assay for Identification of Small Molecule Agonists for Thrombopoietin (TPO) Signaling Pathway (AID 917)
In short: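 Cell-based luciferase reporter screen. Mouse Ba/F3 line stably expressing human TPO receptor; IL-3 removed overnight before plating. Co-treatment with compound and EC50 TPO (26 pM), 24 hrs at 37 C, then luminescence.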

[11] = target: Pyruvate kinase (Leishmania mexicana) (UniProt Q27686); assay: qHTS Validation Assay for Inhibitors of Leishmania Mexicana Pyruvate Kinase (AID 945)
Sequence of Pyruvate kinase (Leishmania mexicana) (Q27686 2-499 E452W): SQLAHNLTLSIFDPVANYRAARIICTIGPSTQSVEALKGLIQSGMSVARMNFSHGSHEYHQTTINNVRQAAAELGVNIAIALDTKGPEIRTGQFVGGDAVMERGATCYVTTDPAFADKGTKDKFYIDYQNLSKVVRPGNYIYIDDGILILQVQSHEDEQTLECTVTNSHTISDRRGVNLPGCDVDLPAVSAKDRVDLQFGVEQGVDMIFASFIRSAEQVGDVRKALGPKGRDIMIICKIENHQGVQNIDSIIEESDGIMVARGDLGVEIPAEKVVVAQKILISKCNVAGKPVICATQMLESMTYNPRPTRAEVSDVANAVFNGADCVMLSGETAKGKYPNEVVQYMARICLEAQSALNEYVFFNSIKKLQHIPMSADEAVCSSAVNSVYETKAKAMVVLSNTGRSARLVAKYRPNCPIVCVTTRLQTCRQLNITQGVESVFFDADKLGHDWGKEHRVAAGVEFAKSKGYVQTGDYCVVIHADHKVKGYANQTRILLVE
In short: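 Purified LmPYK (E451W mutant, 0.2 nM) was incubated 1 h at room temperature with 0.5 mM PEP and 0.1 mM ADP in 50 mM imidazole pH 7.2, 50 mM KCl, 7 mM MgCl2; ATP formed was read by PKLight luminescence, normalized to DMSO wells.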

[12] = target: Pyruvate kinase PKM (Homo sapiens) (UniProt P14618); assay: qHTS Assay for Activators of Human Muscle Pyruvate Kinase (AID 954; active = well fitted curve in the direction sought with a large enough effect, not every such curve was filed as active)
Sequence of Pyruvate kinase PKM (Homo sapiens) (P14618 whole entry, looked up): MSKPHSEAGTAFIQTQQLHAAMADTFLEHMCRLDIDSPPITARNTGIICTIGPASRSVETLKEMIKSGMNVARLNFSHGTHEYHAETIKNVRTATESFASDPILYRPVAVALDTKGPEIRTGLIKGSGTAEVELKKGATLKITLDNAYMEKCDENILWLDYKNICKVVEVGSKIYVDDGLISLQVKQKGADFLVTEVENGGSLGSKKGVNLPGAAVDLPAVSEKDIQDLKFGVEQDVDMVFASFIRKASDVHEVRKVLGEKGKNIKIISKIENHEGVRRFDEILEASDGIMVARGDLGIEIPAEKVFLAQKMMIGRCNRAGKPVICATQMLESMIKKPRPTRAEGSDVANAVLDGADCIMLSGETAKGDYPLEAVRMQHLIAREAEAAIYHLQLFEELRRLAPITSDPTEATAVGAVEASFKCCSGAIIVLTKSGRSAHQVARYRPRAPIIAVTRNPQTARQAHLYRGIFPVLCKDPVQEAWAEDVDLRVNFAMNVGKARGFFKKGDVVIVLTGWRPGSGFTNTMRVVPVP
In short: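 A coupled luminescent readout tracked ATP made from ADP by purified PKM2. Final conditions included 0.1 nM enzyme, PEP and ADP at 0.5 and 0.1 mM, pH 7.2 imidazole buffer with BSA, and a one-hour room-temperature reaction.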

[13] = target: Alpha-galactosidase A (Homo sapiens) (UniProt P06280); assay: Counterscreen for Glucocerebrosidase Inhibitors: qHTS Assay for Human alpha-Galactosidase at pH 4.5 (AID 992)
Sequence of Alpha-galactosidase A (Homo sapiens) (P06280 whole entry, looked up): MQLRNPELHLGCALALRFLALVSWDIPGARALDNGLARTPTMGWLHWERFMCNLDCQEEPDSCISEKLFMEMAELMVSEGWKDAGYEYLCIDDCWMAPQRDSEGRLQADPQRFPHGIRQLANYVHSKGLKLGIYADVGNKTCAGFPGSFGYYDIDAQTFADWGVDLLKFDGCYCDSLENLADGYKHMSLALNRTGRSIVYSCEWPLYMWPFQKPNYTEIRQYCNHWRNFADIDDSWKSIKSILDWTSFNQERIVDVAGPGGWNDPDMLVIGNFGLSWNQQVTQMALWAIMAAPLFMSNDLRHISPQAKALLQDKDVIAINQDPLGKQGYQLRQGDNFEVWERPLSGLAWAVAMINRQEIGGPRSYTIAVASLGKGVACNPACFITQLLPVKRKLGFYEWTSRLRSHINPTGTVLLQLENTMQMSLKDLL
In short: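 Citrate buffer pH 4.5, Tween-20 0.005%. Enzyme 2 nM, substrate 80 uM, 20 min RT. Stop pH 10. Fluorescence Ex 365/Em 440. AC50 by Hill fit.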

[14] = target: alpha-glucosidase (Oryza sativa, rice) (UniProt Q653V4); assay: Counterscreen for Glucocerebrosidase Inhibitors: qHTS Assay for Rice alpha-Glucosidase at pH 5.0 (AID 997)
In short: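 Endpoint fluorogenic assay at pH 5.0: compounds (0.7 nM to 77 uM) titrated against 4 nM rice enzyme and 400 uM 4-MU-alpha-glucoside for 20 min at room temperature; NaOH/glycine stop, read ex 365/em 440 nm, Hill-fitted AC50.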

[15] = qHTS Assay for Identification of Small Molecule Antagonists for NFkB Signaling Pathway (AID 895; active = well fitted inhibition curve with a large enough effect in the signal ratio, with a control signal flat, not every such curve was filed as active; the % refers to the signal ratio)
In short: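 NFkB-bla ME-180 cervical carcinoma cells with beta-lactamase reporter under NFkB response element; compounds added, then TNF alpha at 10 pM final (EC50), 5 h at 37 C. LiveBLAzer substrate 2 h, room temperature; emission 460/530 nm at 405 nm excitation.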

[16] = qHTS Assay for Identification of Small Molecule Agonists for Hypoxia Response Element Signaling Pathway (AID 914; active = well fitted activation curve with a large enough effect in the signal ratio, with a control signal flat, not every such curve was filed as active; the % refers to the signal ratio); settings: ME-180 (cervical carcinoma) HRE-bla reporter, beta-lactamase ratio, CoCl2, 17 h; activation: stronger effect = higher value
In short: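 AC50 values come from titration-series %Activity, taken as the 460/530nm ratio of CCF4 fluorescence (excitation 405nm). CellSensor HRE-bla ME-180 cells were treated 17 hours at 37 C with compound plus an EC50 level of CoCl2.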

[17] = target: Muscarinic acetylcholine receptor M1 (Rattus norvegicus) (UniProt P08482); assay: qHTS Assay for Antagonists of Acetylcholine Muscarinic M1 Receptor: Kinetic Measurement of Intracellular Calcium Response (AID 943);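 note: Fluo-4 calcium signal as peak divided by basal fluorescence over 4 min; nearly all actives have a fitted effect of over 75% in size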
Sequence of Muscarinic acetylcholine receptor M1 (Rattus norvegicus) (P08482 whole entry, looked up): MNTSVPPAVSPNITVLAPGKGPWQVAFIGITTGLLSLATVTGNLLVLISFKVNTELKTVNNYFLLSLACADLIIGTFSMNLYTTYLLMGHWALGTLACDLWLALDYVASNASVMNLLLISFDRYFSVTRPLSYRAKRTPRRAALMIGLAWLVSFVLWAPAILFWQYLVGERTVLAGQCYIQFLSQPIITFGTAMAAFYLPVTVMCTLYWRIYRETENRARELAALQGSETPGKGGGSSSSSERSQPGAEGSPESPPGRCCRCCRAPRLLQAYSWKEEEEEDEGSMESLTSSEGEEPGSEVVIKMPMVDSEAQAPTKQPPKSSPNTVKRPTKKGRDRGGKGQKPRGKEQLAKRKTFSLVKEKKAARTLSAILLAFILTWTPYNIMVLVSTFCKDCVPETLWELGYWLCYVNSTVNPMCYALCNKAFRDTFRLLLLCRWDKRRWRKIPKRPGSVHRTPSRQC
In short: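 Antagonism is measured as inhibition of the carbachol-evoked calcium rise in CHO cells transfected with rat M1. Cells are dye-loaded, exposed to compound for 10 min, then stimulated with 100 nM carbachol (EC80).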

[18] = target: Muscarinic acetylcholine receptor M1 (Rattus norvegicus) (UniProt P08482); assay: qHTS Assay for Antagonists of Acetylcholine Muscarinic M1 Receptor: Measurement of IP-One Response (AID 944); note: nearly all actives have a fitted effect of over 75% in size
In short: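 Antagonist mode with rat M1 receptor transfected into CHO cells. Compound is added first for 10 min, carbachol at its EC80 follows for 30 min, and lysis reagents then allow TR-FRET detection of accumulated IP1.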

| Compound | activity change, negative = inhibition [1] | activity change, negative = inhibition [2] | activity, negative = inhibition [3] | Potency [4] | Potency [5] [µM] | activity change, negative = inhibition [6] | Potency [7] | activity change, positive = activation [8] | outcome [9] | Potency [10] | Potency [11] | outcome [12] | outcome [13] | outcome [14] | Potency [6] | Potency [15] | activation [16] [%] | Potency [17] | Potency [18] |
| --- | --- | --- | --- | --- | --- | --- | --- | --- | --- | --- | --- | --- | --- | --- | --- | --- | --- | --- | --- |
| O=C(C[N+]12CN3CN(CN(C3)C1)C2)c1ccc(-c2ccccc2)cc1 | 8.23% [at 7.69 µM] | -2.51% [at 7.69 µM] | 0.439% [at 7.69 µM] | > 46 µM | > 9.22 | -2.86% [at 11.4 µM] | inactive | -51.5% [at 11.4 µM] | – | – | – | – | – | – | – | – | – | – | – |
| CC(=O)S[C@@H]1CC2=CC(=O)CC[C@@]2(C)[C@H]2CC[C@]3(C)[C@H](CC[C@@]34CCC(=O)O4)[C@H]12 | 19.8% [at 38 µM] | -10% [at 38 µM] | -9.34% [at 38 µM] | 1.4 µM (active) | > 46 | – | – | – | inactive | inactive | inactive | inactive | inactive | inactive | – | – | – | – | – |
| O=c1[nH]c(=O)n([C@H]2C[C@H](O)[C@H](CO)O2)cc1/C=C\Br | -6.02% [at 38 µM] | 3.97% [at 38 µM] | 6.62% [at 38 µM] | > 46 µM | > 46 | – | – | – | inactive | inactive | inactive | inactive | inactive | inactive | inactive | inactive | 0.219 | inactive | inactive |
| O=C(O)[C@@H]1CCCN[C@H]1C(=O)O | 13% [at 38 µM] | -7.71% [at 38 µM] | -12.9% [at 38 µM] | > 46 µM | > 46 | – | inactive | – | inactive | inactive | inactive | inactive | inactive | inactive | inactive | inactive | – | inactive | – |
| CC(NC(=O)Nc1cccnc1)(C(F)(F)F)C(F)(F)F | -12.1% | -11.5% | -3.14% | > 20.6 µM | – | – | – | – | – | – | – | – | – | – | – | – | – | – | – |
| CN1C[C@@H](C(=O)N[C@]2(C)O[C@]3(O)[C@H]4CCCN4C(=O)[C@H](Cc4ccccc4)N3C2=O)C[C@H]2c3cccc4[nH]cc(c34)C[C@@H]21 | -19.9% [at 38 µM] | -15.6% [at 38 µM] | -18.4% [at 38 µM] | > 46 µM | > 46 | – | inactive | – | inactive | inactive | inactive | inactive | inactive | inactive | inactive | – | – | – | – |
